Data on 24 compounds can be found in PubChem BioAssay (Tox21).

Results filed as inconclusive are left out. Where a call stands in place of a potency, no number is given. Unmarked numbers belong to inactive results. Active and inactive are the calls of the source. The call rests on the fitted dose curve.
Potency means the concentration at half of the fitted maximal effect.

This assay in a line: qHTS assay to identify small molecule antagonists of the sonic hedgehog signaling (Shh) pathway (AID 1259369). Further: nearly all actives have a fitted effect of over 45% in size. Conditions: NIH/3T3 Gli1-Luc reporter, Shh antagonist, luminescence 24 h; series mostly up to 92.4 µM. The method, boiled down: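 For antagonist detection, the reporter line received test compounds together with conditioned medium, incubated 24hr at 37 C, 5% CO2, then luminescence was recorded following 30min room-temperature luciferase reagent incubation.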
Turning to `C[C@H](CN1CCOCC1)C(C(=O)N1CCCC1)(c1ccccc1)c1ccccc1`, the Potency entry was “inactive”.

Turning to `COC[C@@H](NC(C)=O)C(=O)NCc1ccccc1`, the Potency entry is “inactive”.

Consider `CC[C@@H](CO)NC(=O)[C@@H]1C=C2c3cccc4[nH]cc(c34)C[C@H]2N(C)C1`, for which the Potency result was “inactive”.

Regarding `CC[C@@H](CO)NC(=O)[C@@H]1C=C2c3cccc4c3c(cn4C)C[C@H]2N(C)C1`, the Potency result is “inactive”.

Take `Cc1ccc2cc(C)ccc2c1`: the Potency entry was “inactive”.

With `O=C(Cl)OCc1ccccc1`, the Potency entry is “inactive”.

`CCN[C@@H](C)Cc1ccccc1`: the Potency result was “inactive”.

Take `CCOC1Oc2ccc(OS(C)(=O)=O)cc2C1(C)C` (centres undefined): the Potency entry is “inactive”.

Take `Clc1nc(Cl)nc(Nc2ccccc2Cl)n1`: the Potency entry is “inactive”.

Regarding `CC(Cc1ccccc1)NCCCCl` (centres undefined), the Potency entry is “inactive”.

On to `Clc1cc2c(cc1Cl)Oc1cc(Cl)c(Cl)cc1O2`, for which the activity change, negative = inhibition was -6.77% [at 0.349 µM].

Consider `CCNc1nc(Cl)nc(NC(C)(C)C)n1`, for which the Potency was 969 nM (active).

Take `CC(C)(C1CCC(O)CC1)C1CCC(O)CC1` (centres undefined): the Potency entry was “inactive”.

In the case of `C=CCc1cc(OC)c2c(c1)OCO2`, the Potency result is “inactive”.

With `CC(C)N(Cc1ccccc1)C(=O)C(C)(C)C`, the Potency entry is “inactive”.

As for `Cc1cc(OC(=O)N(C)C)nn1C(=O)N(C)C`, the Potency result is “inactive”.

Regarding `CCC1(c2ccccc2)CCC(=O)NC1=O` (centres undefined), the Potency entry is “inactive”.

On to `CN(C)C(=O)Oc1cc(OC(=O)N(C)C)cc(C(O)CNC(C)(C)C)c1` (centres undefined), for which the Potency entry is “inactive”.

Consider `N[C@@H]1C[C@H]1c1ccccc1`, for which the Potency entry is “inactive”.

On to `O=C/C=C/c1ccco1`, for which the Potency result was “inactive”.

With `OP(O)c1ccccc1`, the Potency result was “inactive”.

Turning to `CCC(C)(C#N)N=NC(C)(C#N)CC` (centres undefined), the Potency result is “inactive”.

`OCC(Cl)CCl` (centres undefined): the Potency entry is “inactive”.

With `O=C(Cl)C(Cl)(Cl)Cl`, the Potency entry was “inactive”.
